Data: paper PMC7862700, “An all-to-all approach to the identification of sequence-specific readers for epigenetic DNA modifications on cytosine”

Assays:
Test in all cases: DAPPL (digital affinity profiling via proximity ligation, sequencing); 10 mM Tris-HCl pH 7.5, 50 mM NaCl, 1 mM DTT, 4% glycerol, room temperature, 30 min; GST-TFs on glutathione beads, 16-mer random dsDNA library, 0.1% formaldehyde crosslink after washing; high values mean tight binding
Details in all cases: protein: recombinant; tags: N-terminal GST; dsDNA, one strand shown
FLI1 = molecular target: T1, FLI1 (Homo sapiens, UniProt Q01543 1-452)
T1 sequence: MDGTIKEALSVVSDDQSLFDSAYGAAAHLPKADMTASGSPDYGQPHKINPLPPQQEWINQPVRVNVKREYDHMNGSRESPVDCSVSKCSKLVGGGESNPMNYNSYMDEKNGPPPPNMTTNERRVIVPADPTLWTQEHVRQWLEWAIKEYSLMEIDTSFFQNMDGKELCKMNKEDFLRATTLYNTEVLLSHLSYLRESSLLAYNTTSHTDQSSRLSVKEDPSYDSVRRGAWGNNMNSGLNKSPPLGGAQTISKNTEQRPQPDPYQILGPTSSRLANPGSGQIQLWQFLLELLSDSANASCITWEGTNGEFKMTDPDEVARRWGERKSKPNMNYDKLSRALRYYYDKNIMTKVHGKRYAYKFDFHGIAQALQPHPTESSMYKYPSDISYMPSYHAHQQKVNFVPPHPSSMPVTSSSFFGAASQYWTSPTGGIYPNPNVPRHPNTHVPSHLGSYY
Outline: (§1)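 The binding signal reported is, for every hexamer, its read frequency for a factor over its read frequency for the tag-only sample. Reads came from pools of yeast-expressed, GST-fused human transcription factors on glutathione beads, barcoded with DNA and mixed with that sample, which were incubated with 200 nmole of a random double-stranded 16-mer DNA library in Tris/NaCl/DTT/glycerol buffer at room temperature for 30 min. After washing, the pools were crosslinked with 0.1% formaldehyde, proximity-ligated with BsaI/T4 ligase for 1 h at 37 °C, PCR-amplified and sequenced on an Illumina NextSeq500.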

ELK1 = molecular target: T2, ELK1 (Homo sapiens, UniProt P19419 1-428)
T2 sequence: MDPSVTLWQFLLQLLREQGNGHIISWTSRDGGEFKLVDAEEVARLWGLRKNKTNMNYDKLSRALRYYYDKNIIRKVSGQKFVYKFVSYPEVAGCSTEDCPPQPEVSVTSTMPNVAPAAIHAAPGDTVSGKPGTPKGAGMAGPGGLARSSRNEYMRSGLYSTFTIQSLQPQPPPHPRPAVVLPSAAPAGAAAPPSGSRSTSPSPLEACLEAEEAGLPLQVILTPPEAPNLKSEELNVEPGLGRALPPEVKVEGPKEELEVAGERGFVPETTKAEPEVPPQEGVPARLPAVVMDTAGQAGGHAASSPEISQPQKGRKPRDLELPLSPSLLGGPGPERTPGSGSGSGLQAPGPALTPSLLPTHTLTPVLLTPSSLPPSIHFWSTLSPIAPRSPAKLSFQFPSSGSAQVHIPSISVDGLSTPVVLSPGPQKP
Outline: as §1

GABPA = molecular target: T3, GABPA (Homo sapiens, UniProt Q06546 1-454)
T3 sequence: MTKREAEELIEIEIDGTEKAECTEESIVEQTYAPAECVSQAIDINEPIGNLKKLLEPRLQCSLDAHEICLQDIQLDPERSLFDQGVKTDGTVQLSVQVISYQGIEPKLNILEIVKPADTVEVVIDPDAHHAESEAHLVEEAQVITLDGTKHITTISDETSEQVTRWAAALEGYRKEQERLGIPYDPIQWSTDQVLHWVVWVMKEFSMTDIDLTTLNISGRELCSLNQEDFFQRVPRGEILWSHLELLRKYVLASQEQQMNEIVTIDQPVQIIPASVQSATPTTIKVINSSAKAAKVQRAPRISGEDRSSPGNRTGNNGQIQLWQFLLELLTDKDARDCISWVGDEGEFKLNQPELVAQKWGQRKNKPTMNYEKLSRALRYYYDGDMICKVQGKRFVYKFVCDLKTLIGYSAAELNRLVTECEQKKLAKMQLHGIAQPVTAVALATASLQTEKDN
Outline: as §1

ERG = molecular target: T4, ERG (Homo sapiens, UniProt P11308 1-479)
T4 sequence: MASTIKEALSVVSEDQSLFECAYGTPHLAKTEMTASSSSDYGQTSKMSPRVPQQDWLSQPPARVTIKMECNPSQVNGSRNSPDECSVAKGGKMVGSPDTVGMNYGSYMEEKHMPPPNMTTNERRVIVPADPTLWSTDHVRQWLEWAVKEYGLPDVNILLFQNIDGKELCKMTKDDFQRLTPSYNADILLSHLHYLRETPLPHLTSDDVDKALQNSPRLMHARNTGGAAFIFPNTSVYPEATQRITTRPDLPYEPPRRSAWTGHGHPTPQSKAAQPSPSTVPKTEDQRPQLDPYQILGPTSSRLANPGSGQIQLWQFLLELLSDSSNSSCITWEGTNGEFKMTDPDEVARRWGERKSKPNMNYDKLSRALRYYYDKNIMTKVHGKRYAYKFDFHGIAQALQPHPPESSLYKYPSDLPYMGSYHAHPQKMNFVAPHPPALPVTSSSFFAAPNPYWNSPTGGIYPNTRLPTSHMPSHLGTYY
Outline: as §1

ELF1 = ELF1 (Homo sapiens, UniProt P32519 1-619)
Chain of ELF1 (P32519 whole entry): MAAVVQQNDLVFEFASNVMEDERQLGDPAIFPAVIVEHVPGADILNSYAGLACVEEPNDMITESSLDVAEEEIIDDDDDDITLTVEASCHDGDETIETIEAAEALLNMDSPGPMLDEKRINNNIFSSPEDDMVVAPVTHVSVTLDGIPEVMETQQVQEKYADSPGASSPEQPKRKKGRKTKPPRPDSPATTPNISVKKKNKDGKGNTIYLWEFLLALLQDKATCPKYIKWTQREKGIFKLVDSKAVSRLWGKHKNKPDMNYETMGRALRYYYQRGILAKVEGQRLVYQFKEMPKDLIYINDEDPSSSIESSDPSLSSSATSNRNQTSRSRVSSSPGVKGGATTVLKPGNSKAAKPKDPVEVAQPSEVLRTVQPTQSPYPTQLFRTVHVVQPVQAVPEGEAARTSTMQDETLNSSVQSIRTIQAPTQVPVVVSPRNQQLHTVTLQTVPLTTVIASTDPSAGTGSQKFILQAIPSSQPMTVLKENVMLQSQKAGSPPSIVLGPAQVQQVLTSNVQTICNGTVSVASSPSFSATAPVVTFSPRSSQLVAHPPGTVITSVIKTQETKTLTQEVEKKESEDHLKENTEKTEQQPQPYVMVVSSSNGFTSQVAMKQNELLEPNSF
Outline: as §1

EHF = molecular target: T5, EHF (Homo sapiens, UniProt Q9NZC4 1-300)
T5 sequence: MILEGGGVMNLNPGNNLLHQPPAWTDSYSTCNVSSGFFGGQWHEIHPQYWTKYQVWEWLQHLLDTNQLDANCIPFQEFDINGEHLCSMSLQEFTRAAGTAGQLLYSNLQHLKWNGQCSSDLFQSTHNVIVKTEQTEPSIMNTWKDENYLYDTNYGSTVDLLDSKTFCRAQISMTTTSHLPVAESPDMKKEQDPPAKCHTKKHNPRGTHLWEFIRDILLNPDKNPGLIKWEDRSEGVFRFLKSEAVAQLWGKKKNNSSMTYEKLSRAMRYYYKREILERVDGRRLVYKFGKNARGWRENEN
Outline: as §1

SPI1 = SPI1 (Homo sapiens, UniProt P17947 1-270)
Outline: as §1

SPIB = SPIB (Homo sapiens, UniProt Q01892 1-262)
Chain of SPIB (Q01892 whole entry): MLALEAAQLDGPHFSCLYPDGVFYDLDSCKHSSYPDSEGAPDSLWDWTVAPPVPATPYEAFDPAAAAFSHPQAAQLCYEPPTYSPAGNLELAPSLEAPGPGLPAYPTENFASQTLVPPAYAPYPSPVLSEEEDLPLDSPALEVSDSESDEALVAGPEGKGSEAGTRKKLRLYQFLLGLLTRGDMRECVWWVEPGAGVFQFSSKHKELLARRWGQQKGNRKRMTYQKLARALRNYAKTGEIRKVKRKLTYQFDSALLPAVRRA
Outline: as §1

ELK3 = molecular target: T6, ELK3 (Homo sapiens, UniProt P41970 1-407)
T6 sequence: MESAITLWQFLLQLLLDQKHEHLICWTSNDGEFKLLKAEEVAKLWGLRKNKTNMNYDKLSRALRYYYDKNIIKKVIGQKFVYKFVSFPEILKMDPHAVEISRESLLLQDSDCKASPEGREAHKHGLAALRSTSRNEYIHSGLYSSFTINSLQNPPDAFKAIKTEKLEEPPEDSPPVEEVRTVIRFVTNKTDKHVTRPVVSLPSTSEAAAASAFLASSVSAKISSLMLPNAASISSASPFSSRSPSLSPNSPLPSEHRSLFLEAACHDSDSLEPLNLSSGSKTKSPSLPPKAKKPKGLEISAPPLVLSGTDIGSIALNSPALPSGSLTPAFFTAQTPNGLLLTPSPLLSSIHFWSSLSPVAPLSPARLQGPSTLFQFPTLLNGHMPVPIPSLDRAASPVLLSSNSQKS
Outline: as §1

| Sequence | binding signal (FLI1) | binding signal (ELK1) | binding signal (GABPA) | binding signal (ERG) | binding signal (ELF1) | binding signal (EHF) | binding signal (SPI1) | binding signal (SPIB) | binding signal (ELK3) |
| --- | --- | --- | --- | --- | --- | --- | --- | --- | --- |
| CTCCCA | 1.47 fold enrichment (6-mer frequency, TF over GST control) | 1.33 fold enrichment (6-mer frequency, TF over GST control) | 1.45 fold enrichment (6-mer frequency, TF over GST control) | 1.38 fold enrichment (6-mer frequency, TF over GST control) | 1.41 fold enrichment (6-mer frequency, TF over GST control) | 1.39 fold enrichment (6-mer frequency, TF over GST control) | 1.43 fold enrichment (6-mer frequency, TF over GST control) | 1.36 fold enrichment (6-mer frequency, TF over GST control) | 1.34 fold enrichment (6-mer frequency, TF over GST control) |
| CTCTGT | 1.5 fold enrichment (6-mer frequency, TF over GST control) | 1.39 fold enrichment (6-mer frequency, TF over GST control) | 1.33 fold enrichment (6-mer frequency, TF over GST control) | 1.29 fold enrichment (6-mer frequency, TF over GST control) | 1.5 fold enrichment (6-mer frequency, TF over GST control) | 1.44 fold enrichment (6-mer frequency, TF over GST control) | 1.34 fold enrichment (6-mer frequency, TF over GST control) | 1.36 fold enrichment (6-mer frequency, TF over GST control) | 1.19 fold enrichment (6-mer frequency, TF over GST control) |
| AAATCC | 1.54 fold enrichment (6-mer frequency, TF over GST control) | 1.66 fold enrichment (6-mer frequency, TF over GST control) | 1.5 fold enrichment (6-mer frequency, TF over GST control) | 1.81 fold enrichment (6-mer frequency, TF over GST control) | 1.59 fold enrichment (6-mer frequency, TF over GST control) | 1.58 fold enrichment (6-mer frequency, TF over GST control) | 1.5 fold enrichment (6-mer frequency, TF over GST control) | 1.65 fold enrichment (6-mer frequency, TF over GST control) | 1.53 fold enrichment (6-mer frequency, TF over GST control) |
| CTAGGT | 1.07 fold enrichment (6-mer frequency, TF over GST control) | 1.13 fold enrichment (6-mer frequency, TF over GST control) | 1.05 fold enrichment (6-mer frequency, TF over GST control) | 1.14 fold enrichment (6-mer frequency, TF over GST control) | 1.2 fold enrichment (6-mer frequency, TF over GST control) | 1.09 fold enrichment (6-mer frequency, TF over GST control) | 1.05 fold enrichment (6-mer frequency, TF over GST control) | 1.13 fold enrichment (6-mer frequency, TF over GST control) | 1.13 fold enrichment (6-mer frequency, TF over GST control) |
| CCCTCG | 1.23 fold enrichment (6-mer frequency, TF over GST control) | 1.34 fold enrichment (6-mer frequency, TF over GST control) | 1.38 fold enrichment (6-mer frequency, TF over GST control) | 1.14 fold enrichment (6-mer frequency, TF over GST control) | 1.34 fold enrichment (6-mer frequency, TF over GST control) | 1.24 fold enrichment (6-mer frequency, TF over GST control) | 1.23 fold enrichment (6-mer frequency, TF over GST control) | 1.34 fold enrichment (6-mer frequency, TF over GST control) | 1.15 fold enrichment (6-mer frequency, TF over GST control) |
| ATCCCC | 1.47 fold enrichment (6-mer frequency, TF over GST control) | 1.46 fold enrichment (6-mer frequency, TF over GST control) | 1.35 fold enrichment (6-mer frequency, TF over GST control) | 1.52 fold enrichment (6-mer frequency, TF over GST control) | 1.5 fold enrichment (6-mer frequency, TF over GST control) | 1.46 fold enrichment (6-mer frequency, TF over GST control) | 1.39 fold enrichment (6-mer frequency, TF over GST control) | 1.39 fold enrichment (6-mer frequency, TF over GST control) | 1.2 fold enrichment (6-mer frequency, TF over GST control) |
| TACCAT | 1.22 fold enrichment (6-mer frequency, TF over GST control) | 1.09 fold enrichment (6-mer frequency, TF over GST control) | 1.19 fold enrichment (6-mer frequency, TF over GST control) | 1.17 fold enrichment (6-mer frequency, TF over GST control) | 1.23 fold enrichment (6-mer frequency, TF over GST control) | 1.11 fold enrichment (6-mer frequency, TF over GST control) | 1.15 fold enrichment (6-mer frequency, TF over GST control) | 1.21 fold enrichment (6-mer frequency, TF over GST control) | 1.21 fold enrichment (6-mer frequency, TF over GST control) |
| AACATA | 1.23 fold enrichment (6-mer frequency, TF over GST control) | 1.26 fold enrichment (6-mer frequency, TF over GST control) | 1.29 fold enrichment (6-mer frequency, TF over GST control) | 1.26 fold enrichment (6-mer frequency, TF over GST control) | 1.28 fold enrichment (6-mer frequency, TF over GST control) | 1.31 fold enrichment (6-mer frequency, TF over GST control) | 1.21 fold enrichment (6-mer frequency, TF over GST control) | 1.22 fold enrichment (6-mer frequency, TF over GST control) | 1.25 fold enrichment (6-mer frequency, TF over GST control) |
